The panel holds about 83,000 compounds, 20% with a hit somewhere; the sample as a whole holds those more often.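 A percent growth of 40 corresponds to 60% growth inhibition; 0 means no net growth; -100 means all cells died. Active threshold: below 10.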 A number with no mark means an inactive call. The source made the active and inactive calls.

For the first test, the system named is HS 578T breast. The test is described as follows: NCI-60 one-dose screen, 48 h (100 = growth as untreated, 0 = no growth, -100 = all killed). Conditions: 10 µM.
On to `COc1ccc(-c2cc3c(nn2)-c2ccccc2C3=O)cc1`, for which the growth was 103%.
As to `CCCCC(=O)c1ccc(OC)cc1`, the growth is 95.2%.
With `N=c1c(C(=O)OCc2ccccc2)ncc(CCl)n1O`, the growth is 114%.
Take `CCOC(=O)c1ccc(Nc2sc(C(=O)c3cccc([N+](=O)[O-])c3)c(N)c2C#N)cc1`: the growth was 15.5%.
Take `COC(=O)c1ccccc1N(C)C`: the growth is 105%.
Turning to `CC1(C(=O)O)NC(C(=O)O)Cc2c1[nH]c1ccccc21` (stereo unspecified), the growth was 109%.
For the molecule `NCCC(=O)c1ccc(Cl)cc1`, the growth was 109%.
Regarding `CC(=O)/C(Cc1ccccc1)=N/O`, the growth was 100%.
Consider `Cc1cccc(CO)c1`, for which the growth was 101%.
With `CC1(C)/C(=C\CO)C2CCC1C2` (stereo unspecified), the growth was 101%.
For the molecule `CC1C(=O)c2ccccc2CC1C(=O)O` (stereo unspecified), the growth is 119%.
As to `CC12CC3CC1C(C(=O)O2)C3C(=O)O` (stereo unspecified), the growth is 108%.
On to `CC(C)CCOC(=O)c1ccccc1`, for which the growth is 105%.
As for `O=C1C[C@H](c2ccccc2)[C@H](c2ccccc2)C1`, the growth is 112%.
As to `O=c1cc(-c2ccccc2)oc2c1ccc1ccccc12`, the growth was 97.8%.
In the case of `O=C(CCl)N1CCN(C/C=C/c2ccccc2)CC1`, the growth is 100%.
Consider `COC(=O)c1cccnc1`, for which the growth was 99.3%.
For the molecule `CC(=O)NCc1cc(C)c(C)cc1C`, the growth is 108%.
`C#CCSc1nnnn1-c1ccc(Br)c(C)c1`: the growth was 78.2%.
Consider `C=CCNC(=O)c1ccc(OC)cc1`, for which the growth was 221%.
As for `O=C1Cc2ccccc2C(=O)O1`, the growth was 107%.
Consider `Cc1ccccc1C1N=C2Oc3ccccc3C=C2C(=O)N1` (stereo unspecified), for which the growth is 32.8%.
As for `C/C(=C\c1cc(Cl)ccc1OCC(=O)O)[N+](=O)[O-]`, the growth was 93.5%.
Same read-out and setting: next, `Cc1cc(Cc2cc(C)c(N)cc2N)c(N)cc1N`: 93.8%; `CC1Cc2ccccc2O1` (stereo unspecified): 111%.
With `Cc1cc(C)cc(NCCC#N)c1`, the growth was 134%.
On to `OCC(O)C(O)C(O)C(O)/C=N/O` (stereo unspecified), for which the growth is 103%.
In the case of `O=c1cc(-c2ccccc2)[nH]c(=S)[nH]1`, the growth was 103%.
In the case of `Nc1nc(N)c(N=Nc2ccc(C(=O)O)cc2)c(N)n1`, the growth is 102%.
With `c1ccc(CN2COc3c(ccc4c3OCN(Cc3ccccc3)C4)C2)cc1`, the growth was 53.6%.
On the same count and under the same terms, next, `CCOC(=O)C1=C(Nc2ccc(Br)cc2)C(=O)N(CC)C1`: 97.4%; `CC(C)=CC(=O)OC(=O)C=C(C)C`: 120%; `O=C(O)C(c1ccccc1)C(O)c1ccccc1` (stereo unspecified): 100%.
For `O=C(CN1CCNCC1)N1CCOCC1`, the growth was 102%.
For `Nc1ccc(N)c([N+](=O)[O-])c1`, the growth is 105%.
Still for that read-out and setting: next, `CCOC(=O)c1coc(C(=O)OCC)c1C(=O)OCC`: 117%; `COC(=O)/C=C/C(=O)NC(N)=O`: 107%.
Same read-out and setting: next, `O=[N+]([O-])c1ccc(N=Nc2ccccc2)cc1`: 119%.

Another test deals with NCI/ADR-RES ovarian. The test is described as above. The following applies: 10 µM.
Regarding `COc1ccc(-c2cc3c(nn2)-c2ccccc2C3=O)cc1`, the growth was 60.9%.
For `CCCCC(=O)c1ccc(OC)cc1`, the growth is 105%.
With `N=c1c(C(=O)OCc2ccccc2)ncc(CCl)n1O`, the growth is 105%.
As to `CCOC(=O)c1ccc(Nc2sc(C(=O)c3cccc([N+](=O)[O-])c3)c(N)c2C#N)cc1`, the growth was 26.8%.
As to `COC(=O)c1ccccc1N(C)C`, the growth was 101%.
Same read-out and setting: next, `CC1(C(=O)O)NC(C(=O)O)Cc2c1[nH]c1ccccc21` (stereo unspecified): 104%.
For the molecule `NCCC(=O)c1ccc(Cl)cc1`, the growth is 103%.
For `CC(=O)/C(Cc1ccccc1)=N/O`, the growth is 99.9%.
With `Cc1cccc(CO)c1`, the growth was 106%.
The same measure, in the same setting: with `CC1(C)/C(=C\CO)C2CCC1C2` (stereo unspecified) the figure was 105%; with `CC1C(=O)c2ccccc2CC1C(=O)O` (stereo unspecified), 102%.
On the same count and under the same terms, with `CC12CC3CC1C(C(=O)O2)C3C(=O)O` (stereo unspecified) the figure was 97.5%; with `CC(C)CCOC(=O)c1ccccc1`, 107%; with `O=C1C[C@H](c2ccccc2)[C@H](c2ccccc2)C1`, 106%.
As for `O=c1cc(-c2ccccc2)oc2c1ccc1ccccc12`, the growth was 82.6%.
Consider `O=C(CCl)N1CCN(C/C=C/c2ccccc2)CC1`, for which the growth is 105%.
With `COC(=O)c1cccnc1`, the growth was 95.9%.
As for `CC(=O)NCc1cc(C)c(C)cc1C`, the growth is 105%.
For the molecule `C#CCSc1nnnn1-c1ccc(Br)c(C)c1`, the growth is 84.6%.
Same read-out and setting: with `C=CCNC(=O)c1ccc(OC)cc1` the figure was 101%; with `O=C1Cc2ccccc2C(=O)O1`, 114%; with `Cc1ccccc1C1N=C2Oc3ccccc3C=C2C(=O)N1` (stereo unspecified), 9.64% (active).
On the same count and under the same terms, next, `C/C(=C\c1cc(Cl)ccc1OCC(=O)O)[N+](=O)[O-]`: 102%.
For `Cc1cc(Cc2cc(C)c(N)cc2N)c(N)cc1N`, the growth was 95.8%.
As for `CC1Cc2ccccc2O1` (stereo unspecified), the growth was 110%.
Turning to `Cc1cc(C)cc(NCCC#N)c1`, the growth is 110%.
On the same count and under the same terms, with `OCC(O)C(O)C(O)C(O)/C=N/O` (stereo unspecified) the figure was 103%.
On to `O=c1cc(-c2ccccc2)[nH]c(=S)[nH]1`, for which the growth was 101%.
With `Nc1nc(N)c(N=Nc2ccc(C(=O)O)cc2)c(N)n1`, the growth was 101%.
Take `c1ccc(CN2COc3c(ccc4c3OCN(Cc3ccccc3)C4)C2)cc1`: the growth was 16.6%.
In the case of `CCOC(=O)C1=C(Nc2ccc(Br)cc2)C(=O)N(CC)C1`, the growth was 93.3%.
Consider `CC(C)=CC(=O)OC(=O)C=C(C)C`, for which the growth is 117%.
Consider `O=C(O)C(c1ccccc1)C(O)c1ccccc1` (stereo unspecified), for which the growth was 107%.
For `O=C(CN1CCNCC1)N1CCOCC1`, the growth is 107%.
Consider `Nc1ccc(N)c([N+](=O)[O-])c1`, for which the growth was 107%.
On the same count and under the same terms, next, `CCOC(=O)c1coc(C(=O)OCC)c1C(=O)OCC`: 119%; `COC(=O)/C=C/C(=O)NC(N)=O`: 109%; `O=[N+]([O-])c1ccc(N=Nc2ccccc2)cc1`: 94.8%.

For the origin of these results see PubChem BioAssay (NCI).
